Compounds with a hit are over-represented: about 4.8% of the library has one in this group of screens.
hgDAF-12 ag: activates the H. glycines DAF-12 receptor ligand-binding domain. HEK293 GAL4-hgDAF12 UAS-luciferase reporter, agonist luminescence; normalized to butyrate control. activation, % at 6.8 µM. 1.8% of 370,000 active;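 active means activation above a cutoff set at the mean of all screened compounds plus 3 SD, cut at about 10% in these data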;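 further: 0% = DMSO wells and 100% = sodium butyrate wells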
hcDAF12 agonist: activates DAF-12 receptor from parasite H. contortus | 1.4% of 370,000 active | HEK293 hcDAF-12 lit1-tk-luc reporter, luminescence; 0% DMSO, 100% Δ7-dafachronic acid | activation, % at 6.8 µM;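 active means activation above the mean of all tested compounds plus 3 SD, cut at about 5.5% in these data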;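 further: 100% = response to 3 µM Δ7-dafachronic acid high control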
DAX1 inh-1: inhibitors of DAX1 repression of SF-1 activated StAR promoter; inhibition, % at 6.8 µM; HEK293T StAR-luciferase reporter, SF-1/DAX-1 repression relief; 1.1% of 370,000 active;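 active means inhibition above the mean over all tested compounds plus 3 SD, cut at about 3.6% in these data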;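 further: 0% = DAX-1 cells with DMSO and 100% = cells lacking DAX-1 with DMSO; higher inhibition means more luminescence from relief of DAX-1 repression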
DAX1 inh-2: inhibitors of human orphan nuclear receptor DAX1 (NR0B1). P51843. HEK293 Gal4-DAX1 luciferase reporter, luminescence. inhibition, % at 6.75 µM. 0.99% of 340,000 active;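 active means inhibition above the mean over all tested compounds plus 3 SD, cut at about 4.2% in these data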;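 further: 0% = DAX1-transfected cells with DMSO and 100% = empty-vector control cells with DMSO; inhibition shows as a rise in luminescence from relieved DAX1 repression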
Target sequence (P51843 207-470 limits assumed): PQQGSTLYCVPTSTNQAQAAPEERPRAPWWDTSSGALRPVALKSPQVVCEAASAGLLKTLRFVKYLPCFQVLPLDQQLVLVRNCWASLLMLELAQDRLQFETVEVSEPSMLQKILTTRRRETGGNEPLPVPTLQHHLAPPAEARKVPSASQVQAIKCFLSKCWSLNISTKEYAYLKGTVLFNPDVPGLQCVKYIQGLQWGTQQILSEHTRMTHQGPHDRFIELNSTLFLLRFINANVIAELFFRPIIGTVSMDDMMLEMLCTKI
ssDAF12 agonist: activates DAF-12 receptor from parasite S. stercoralis; HEK293 ssDAF-12/GRIP1 lit1-tk-luc reporter, luminescence; % of 3 µM dafachronic acid response; activation, % at 6.8 µM; 1% of 370,000 active;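 active means activation above the mean over all tested compounds plus 3 SD, cut at about 0.9% in these data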;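 further: 0% = DMSO-only wells and 100% = 3 µM delta7-dafachronic acid wells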
NR1D1 modulator: modulators of human Rev-erb alpha DNA binding; Rev-erbα–FITC-DNA binding, fluorescence polarization, 90 min; activity, % at 10 µM; 0.79% of 370,000 active;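 active means activity above about 14%, limit read from the data; passing the limit was not always enough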;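 further: 0% = DMSO wells with 35 nM protein and 100% = DMSO wells with 750 nM protein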
DAX1 inh confirm: confirmation of human DAX1 (NR0B1) inhibitors | HEK293T StAR-promoter luciferase reporter, SF-1/DAX-1 repression | 87% of 2,400 active | shares compounds with DAX1 inh-1 | inhibition, % at 6.8 µM | AID 652134;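 active means inhibition above the average of every tested compound plus 3 SD, cut at about 3.8% in these data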;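 further: 0% = DAX-1 cells with DMSO and 100% = no DAX-1 control cells with DMSO; active compounds raise luminescence by relieving repression of the StAR reporter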
Target sequence (P51843 whole entry, looked up): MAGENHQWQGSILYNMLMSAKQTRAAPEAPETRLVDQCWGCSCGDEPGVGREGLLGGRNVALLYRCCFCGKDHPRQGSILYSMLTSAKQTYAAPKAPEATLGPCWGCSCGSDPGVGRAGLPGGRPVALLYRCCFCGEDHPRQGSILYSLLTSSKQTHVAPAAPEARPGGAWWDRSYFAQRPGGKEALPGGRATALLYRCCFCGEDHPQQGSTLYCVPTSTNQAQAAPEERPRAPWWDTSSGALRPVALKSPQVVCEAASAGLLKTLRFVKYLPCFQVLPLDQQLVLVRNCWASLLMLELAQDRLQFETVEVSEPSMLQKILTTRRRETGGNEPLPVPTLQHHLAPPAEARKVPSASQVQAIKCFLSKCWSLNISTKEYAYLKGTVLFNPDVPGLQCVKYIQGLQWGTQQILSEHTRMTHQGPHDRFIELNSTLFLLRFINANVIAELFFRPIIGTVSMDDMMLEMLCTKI
SF1 AF2mut Luc: nonselective inhibitor or artifact in SF-1 mutant DAX1 counter-screen; 78% of 2,400 active; inhibition, % at 6.8 µM; HEK293 StAR-luciferase, SF-1 AF2 mutant, luminescence; shares compounds with DAX1 inh-1;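 active means inhibition above the mean of all tested compounds plus 3 SD, cut at about 3% in these data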;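 further: 0% = DAX-1 transfected cells with DMSO and 100% = cells without DAX-1 with DMSO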
LXR ag: LXR-beta agonism as hcDAF-12 counter-screen; 3,400 tested, under 10 active; HEK293 Gal4-LXR tk-luc reporter, luminescence, 24 h; normalized: DMSO 0%, positive control 100%; activation, % at 6.8 µM; shares compounds with hcDAF12 agonist;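 active means mean percent activation of the reporter above a cutoff set as the average over tested compounds plus their standard deviation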
hcDAF12 ag: hcDAF-12 agonism, confirmation assay; activation, % at 6.8 µM; shares compounds with hcDAF12 agonist; 61% of 3,400 active; AID 743032; HEK293 hcDAF-12 lit1-tk-luc reporter, luminescence; % of Δ7-dafachronic acid response;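 active means mean activation across triplicate tests above the threshold derived from the earlier primary screen, cut at about 5.5% in these data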;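 further: 0% = DMSO only wells and 100% = 3 µM Δ7-dafachronic acid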
hgDAF12 conf: confirmation of H. glycines DAF-12 agonists; activation, % at 6.8 µM; 80% of 3,300 active; shares compounds with hgDAF-12 ag; HEK293 GAL4-hgDAF12 luciferase reporter, agonist mode; percent of butyrate response; AID 743050;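 active means mean activation over triplicate wells above the hit cutoff derived from the earlier primary screen, cut at about 11% in these data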;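 further: 0% = DMSO low control and 100% = 2 mM sodium butyrate high control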
LXR ag 2: activates human LXR-beta, counter-screen for DAF-12 agonists | shares compounds with hgDAF-12 ag | HEK293 Gal4-LXR luciferase reporter, 24 h | activation, % at 6.8 µM | 3,300 tested, under 10 active | AID 743051;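 active means mean activation of the triplicate above a set limit carried over from the primary screen, none filed active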
* hit, by the source's call; · = no result given.

SMILES	hgDAF-12 ag	hcDAF12 agonist	DAX1 inh-1	DAX1 inh-2	ssDAF12 agonist	NR1D1 modulator	DAX1 inh confirm	SF1 AF2mut Luc	LXR ag	hcDAF12 ag	hgDAF12 conf	LXR ag 2
CCc1cc2c(=O)[nH]c(Cc3ccccc3)nc2s1	-1.9	-2.3	0.8	0.5	-1.1	1.3	·	·	·	·	·	·
CC(C)c1cc(C(=O)Nc2cccc(Cl)c2)no1	19.2*	7.8*	4.6*	0.9	0.7	-2.3	16.4*	9.3*	1.5	5.8*	18.9*	1.1
CC(C)c1ccc(/C=C/C(=O)Nc2nncs2)cc1	18.9*	12.8*	5.5*	-0.3	0.7	-1.4	13.8*	4.8*	2.2	6.3*	18.4*	1.4
Cc1cccc(C(=O)NNC(=O)c2cccc(C)c2)c1	1.0	0.4	0.3	0.5	-1.0	-4.8	·	·	·	·	·	·
Nc1ccc(C(=O)Nc2nc3ccccc3s2)cc1	21.1*	6.6*	5.3*	-1.7	1.2*	0.8	5.6*	3.0*	2.2	8.7*	21.1*	1.4
C/C(=N\NC(=O)c1ccoc1C)c1cccnc1	14.2*	4.8	5.5*	3.9	0.3	-4.0	1.9	1.5	·	·	3.5	0.1
CN(C(=O)[C@@H]1CC=C[C@@H]2CCN(C3CCCCC3)C(=O)[C@@H]21)c1ccccc1	1.1	-0.6	·	·	-1.1	-5.0	·	·	·	·	·	·
C/C(=N\NC(=O)c1nn(C)c(C)c1Br)c1ccc(NC(=O)c2ccoc2C)cc1	19.9*	8.5*	5.5*	-0.2	0.1	-2.3	2.7	1.2	-0.5	-2.1	2.2	0.0
CC(C)C[C@H]1COc2cccc(F)c2S(=O)(=O)N1C	0.1	-1.5	0.5	·	-1.9	-0.3	·	·	·	·	·	·
CCCC(=O)N1CCCC(c2cc(C(=O)Nc3ccc4c(c3)OCO4)no2)C1 (stereo not given)	18.0*	2.5	4.7*	·	-0.5	-5.8	4.4*	2.3	·	·	12.7*	0.6
O=C(c1cc(-c2cccc(O)c2)on1)N1CCCCC1	21.9*	6.9*	8.8*	1.3	0.4	5.9	14.0*	7.1*	1.6	4.5	14.3*	1.0
O=C(O)/C=C/c1cn(-c2ccccc2)nc1-c1ccccc1	0.0	0.9	0.2	1.6	-0.7	-4.7	·	·	·	·	·	·
CS(=O)(=O)/C(C#N)=C/c1cccn1S(=O)(=O)c1ccccc1	0.5	-1.2	-0.3	2.4	-0.8	-0.5	·	·	·	·	·	·
CCCc1cc(C(=O)Nc2ccc(C)cc2)no1	17.4*	6.2*	5.2*	1.5	0.8	5.2	8.7*	7.3*	·	·	13.3*	0.8
COC(=O)[C@]12C[C@H](CC(=O)N3CCN(C(=O)C4CC4)CC3)C(=O)N(Cc3ccccc3)C1=C[C@H](C1CCCC1)O[C@@H]2C	-3.2	-0.5	0.1	·	-0.9	3.2	·	·	·	·	·	·
COc1cccc(-c2nnc(-c3ccc(C(F)(F)F)cc3)o2)c1	1.9	0.1	1.2	2.2	-0.1	1.1	·	·	·	·	·	·
Cc1ccc(C(=O)NC2CCN(S(=O)(=O)c3ccccc3F)CC2)cc1	0.3	-1.3	-0.5	-1.5	-2.3	-5.3	·	·	·	·	·	·
Cc1cccc(-c2noc(-c3csc([C@@H]4C[C@H](O)[C@@H](CO)O4)n3)n2)c1	18.3*	4.7	9.8*	·	0.8	0.7	16.0*	9.5*	·	·	19.5*	1.0
Cc1ccc(NC(=S)NC(=O)C2CCCC2)c(Br)c1	15.2*	6.3*	9.3*	1.4	-0.2	3.0	9.5*	4.7*	·	·	20.8*	0.9
Cc1ccc2nc(-c3ccc(NC(=O)CSCC(=O)O)cc3)sc2c1	24.4*	7.0*	4.8*	3.9	0.5	-6.7	15.1*	8.8*	1.3	5.8*	17.8*	0.8
Cc1ccc(N/N=C(\C#N)C(=N)N2CCCCCC2)cc1	19.4*	11.5*	10.2*	1.9	2.0*	1.2	16.1*	6.8*	1.5	9.7*	23.3*	1.1
COc1ccc2oc(C(=O)Nc3nc(C)cs3)c(C)c2c1	20.8*	9.9*	6.9*	0.5	1.1*	1.8	10.4*	6.6*	1.9	12.3*	20.0*	1.2
CCC(=O)Oc1ccc(C(=O)Nc2ccccc2C(=O)NCC(C)C)cc1	1.1	-0.3	-0.8	-2.6	-1.6	-2.1	·	·	·	·	·	·
COc1ccc(-n2c(SCC(=O)c3ccc4ccccc4c3)nnc2-c2ccccc2)cc1	0.1	-3.3	-0.7	·	-0.9	2.4	·	·	·	·	·	·
O=C(/C=C/c1cccc(F)c1)N1CCc2ccccc21	23.7*	14.2*	5.6*	3.4	2.2*	-0.3	15.0*	8.4*	1.9	13.4*	21.8*	1.4
SMILES	hgDAF-12 ag	hcDAF12 agonist	DAX1 inh-1	DAX1 inh-2	ssDAF12 agonist	NR1D1 modulator	DAX1 inh confirm	SF1 AF2mut Luc	LXR ag	hcDAF12 ag	hgDAF12 conf	LXR ag 2
Cc1ccc2nc(-c3ccc(NC(=O)C(C)N4C(=O)c5ccccc5C4=O)cc3)sc2c1 (stereo not given)	21.5*	8.6*	6.2*	3.4	0.5	-2.5	8.8*	5.8*	0.7	5.3	13.2*	0.6
CCOC(=O)c1sc(=NC(=O)c2ccccc2)n(C)c1C	13.3*	15.7*	4.6*	2.9	2.2*	4.8	14.9*	9.6*	1.3	14.1*	18.0*	0.9
NC(=O)c1ccsc1NC(=O)c1ccc(N2CCCC2=O)cc1	25.5*	7.4*	6.7*	-2.6	1.0*	-6.8	14.3*	9.6*	1.2	6.9*	16.7*	1.0
O=C(/C=C(\Nc1cc(Cl)c(F)c(Cl)c1)c1ccccc1)c1ccccc1	0.9	2.4	0.4	·	-0.8	-4.8	·	·	·	·	·	·
O=[N+]([O-])c1ccc(COc2ccc(CN3CCOCC3)cc2)cc1	17.8*	3.4	7.7*	-1.5	-0.5	5.9	4.2*	1.2	·	·	9.4	0.6
COc1cccc(-c2cc(C(=O)N3CCCCCC3)no2)c1	18.2*	8.1*	9.6*	2.2	0.5	3.6	17.5*	7.3*	1.6	6.7*	17.9*	0.9

Bioassay records from PubChem BioAssay.
